Measured values taken from PMC5540273 (PLoS ONE, 2017).
Where two headings read alike, the source gives them in different places.

How the values were obtained:
[1] = tested on: CAMKK1; details: concentration: 1 μM, replicates: in singlicate; n = 1
[2] = tested on: CAMKK2; details: concentration: 1 μM, replicates: in singlicate; n = 1
[3] = tested on: CASK; details: concentration: 1 μM, replicates: in singlicate; n = 1
[4] = tested on: T1, CDC2L1; details: concentration: 1 μM, replicates: in singlicate; n = 1
T1 construct: gene CDK11B

[5] = tested on: CDC2L2; details: concentration: 1 μM, replicates: in singlicate; n = 1
[6] = tested on: T2, CDC2L5; details: n = 1
T2 construct: gene CDK13

[7] = tested on: T3, CDK11; details: concentration: 1 μM, replicates: in singlicate; n = 1
T3 construct: gene CDK19

[8] = tested on: CDK2; details: concentration: 1 μM, replicates: in singlicate; n = 1
[9] = tested on: CDK3; details: concentration: 1 μM, replicates: in singlicate; n = 1
[10] = tested on: CDK4-cyclinD1; details: n = 1
[11] = concentration: 1 μM, replicates: in singlicate
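Further: KINOMEscan kinase panel screen.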

| Compound | %Inh [1] | %Inh [2] | %Inh [3] | %Inh [4] | %Inh [5] | %Inh [6, 11] | %Inh [7] | %Inh [8] | %Inh [9] | %Inh [10, 11] | %Inh ([6]; 1 µM) | %Inh ([10]; 1 µM) |
| --- | --- | --- | --- | --- | --- | --- | --- | --- | --- | --- | --- | --- |
| COC(=O)Nc1nc2cc(Oc3ccc(NC(=O)Nc4cc(F)ccc4F)cc3)ccc2[nH]1.Cl [GW701424] | 0% | 4% | 0% | 0% | 6% | 0% | 0% | 0% | 0% | 20% | – | – |
| O=C(NOCC1CC1)c1ccc(F)c(F)c1Nc1ccc(I)cc1Cl | 0% | 0% | 3% | 0% | 0% | 0% | 12% | 0% | 0% | 0% | – | – |
| Fc1ccc(-c2nn3c(OCC(F)(F)F)cccc3c2-c2ccncc2)cc1 [GW514784] | 8% | 9% | 7% | 0% | 11% | 0% | 3% | 0% | 0% | 46% | – | – |
| CCCCCc1nc2c(N)ncnc2n1CCCCC [SKF-97255] | 0% | 0% | 25% | 0% | 0% | 0% | 10% | 0% | 9% | 0% | – | – |
| Cc1c(Cn2c(C)nn3c(=O)cc(N4CCOC(C)C4)nc23)cccc1C(F)(F)F (stereo not drawn) [GSK2344444] | 0% | 0% | 0% | 0% | 0% | 0% | 0% | 0% | 4% | 0% | – | – |
| COc1ccc(S(=O)(=O)NC2CCN(c3cc(C)nc(Nc4cccc(C#N)c4)n3)CC2)cc1.O=C(O)C(F)(F)F [GSK1653539] | 2% | 16% | 0% | 0% | 37% | 0% | 0% | 0% | 0% | 0% | – | – |
| Cc1cn2c(=O)cc(N3CCOCC3)nc2n1Cc1cccc(Cl)c1Cl [GSK2334006] | 30% | 32% | 20% | 0% | 6% | 0% | 11% | 17% | 25% | 0% | – | – |
| CSc1ccc(-c2cc3ncnc(SCC(=O)O)c3s2)cc1 | 44% | 45% | 0% | 7% | 0% | 0% | 0% | 0% | 40% | 0% | – | – |
| [2H]C([2H])(c1cccc(C(F)(F)F)c1C)n1ccn2c(=O)nc(N3CCOCC3)cc12 [GSK2336394] | 0% | 0% | 8% | 0% | 17% | 0% | 5% | 0% | 1% | 0% | – | – |
| c1ccc(-c2cc(-c3c[nH]nc3-c3ccccn3)ccn2)cc1 [GW576604] | 5% | 24% | 0% | 0% | 16% | 0% | 11% | 13% | 0% | 0% | – | – |
| Nc1nc(-c2ccc3c(N)n[nH]c3c2)cc(N2CCCC2)n1 [GSK2227430] | 0% | 10% | 0% | 0% | 14% | 0% | 1% | 0% | 0% | 0% | – | – |
| CCc1nc(-c2cccc(C)c2)c(-c2ccnc(NCc3ccccc3)c2)s1 | 3% | 12% | 16% | 0% | 5% | 11% | 0% | 0% | 9% | 0% | – | – |
| NS(=O)(=O)c1cccc(-c2ccc3ncc(N4CCOCC4)nc3c2)c1 [GSK1535721] | 11% | 12% | 1% | 6% | 34% | 0% | 7% | 0% | 0% | 0% | – | – |
| CN(C(=O)c1ccc(-c2cc(-c3c[nH]nc3-c3ccccn3)ccn2)cc1)C1CCOCC1 [GW810083] | 12% | 25% | 0% | 0% | 0% | 11% | 52% | 0% | 0% | 31% | – | – |
| O=C(Nc1n[nH]c2cc(-c3cccc(F)c3)ccc12)C1CC1 [SB-735464] | 18% | 14% | 10% | 2% | 9% | 23% | 0% | 27% | 0% | 8% | – | – |
| O=c1cc(N2CCOCC2)nc2n(Cc3cccc(Cl)c3Cl)c(C3CC3)nn12 [GSK2358994] | 3% | 8% | 26% | 0% | 0% | – | 0% | 0% | 5% | – | 0% | 0% |
| Cl.Oc1cccc(Nc2ccnc3cc(-c4ccncc4)ccc23)c1 [GW494601] | 0% | 29% | 10% | 0% | 10% | 0% | 4% | 0% | 0% | 0% | – | – |

| Compound | %Inh [1] | %Inh [2] | %Inh [3] | %Inh [4] | %Inh [5] | %Inh [6, 11] | %Inh [7] | %Inh [8] | %Inh [9] | %Inh [10, 11] | %Inh ([6]; 1 µM) | %Inh ([10]; 1 µM) |
| --- | --- | --- | --- | --- | --- | --- | --- | --- | --- | --- | --- | --- |
| Cc1nnc(-c2ccc3occ(-c4ccc(C(C)O)cc4)c3c2)o1 (stereo not drawn) | 12% | 14% | 4% | 1% | 4% | 22% | 0% | 5% | 4% | 0% | – | – |
| O=c1cc(N2CCOCC2)nc2n(Cc3cccc(F)c3)ccn12 [GSK2297430] | 25% | 3% | 0% | 3% | 6% | 0% | 0% | 7% | 1% | 0% | – | – |
| COc1ccc(Nc2nccc(N3CCC(NC(=O)Nc4cccc(C(C)=O)c4)C3)n2)cc1 (stereo not drawn) [GSK1379731] | 0% | 1% | 0% | 0% | 0% | 0% | 79% | 0% | 0% | 2% | – | – |
| Cc1nnc(-c2ccc3ncc(-c4ccc(S(C)=O)cc4)n3c2)o1 (stereo not drawn) | 24% | 46% | 0% | 0% | 0% | 25% | 17% | 0% | 2% | 8% | – | – |
| COc1ccc(Nc2ncc(C#N)c(Nc3ccccc3C(N)=O)n2)cc1N1CCN(C)CC1.Cl [GSK1558669] | 96.9% | 98.5% | 75% | 0% | 1% | 69% | 0% | 96.3% | 90% | 94.8% | – | – |
| Cc1c2ccc(N(C)c3ccnc(Nc4cccc(S(N)(=O)=O)c4)n3)cc2nn1Cc1ccccc1.Cl.Cl [GW787226] | 0% | 0% | 9% | 66% | 76% | 0% | 9% | 0% | 3% | 0% | – | – |
| O=C(NCCCN1CCOCC1)c1cccc(Nc2nccc(Nc3ccc(Oc4ccccc4)cc3)n2)c1 [GW663929] | 0% | 7% | 7% | 10% | 26% | 0% | 15% | 0% | 0% | 6% | – | – |
| COc1ccc(CNC(=O)NC2CCN(c3ccnc(Nc4ccc(OC)cc4)n3)C2)cc1 (stereo not drawn) [GSK1379727] | 0% | 4% | 16% | 0% | 8% | 0% | 1% | 0% | 13% | 18% | – | – |
| CCc1ccnc(/C=C/c2n[nH]c3cc(Sc4ccccc4C(=O)NC)ccc23)c1 | 16% | 11% | 34% | 7% | 2% | 0% | 0% | 3% | 0% | 16% | – | – |
| Cc1cccc(-c2nc(Nc3ccc4ncsc4c3)c3ccccc3n2)n1 [GW867588] | 0% | 20% | 1% | 0% | 13% | 0% | 0% | 9% | 6% | 0% | – | – |
| O=C1NC(=O)C(N2CCc3ccccc32)=C1c1cccc(Cl)c1 [SB-408010] | 7% | 0% | 0% | 0% | 5% | 0% | 0% | 0% | 0% | 0% | – | – |
| CN(C1=C(c2ccccc2)C(=O)NC1=O)c1ccccc1 [SB-334860] | 0% | 16% | 17% | 0% | 14% | 0% | 8% | 5% | 8% | 0% | – | – |
| COc1cc(Nc2nccc(N3CCC(NC(=O)c4cccc(NC(C)=O)c4)C3)n2)cc(OC)c1OC (stereo not drawn) [GSK1379754] | 0% | 11% | 1% | 0% | 2% | 0% | 20% | 2% | 0% | 0% | – | – |
| COCCNC(=O)c1ccc(-c2cc(C(=O)NC3CC3)cc(F)c2C)cc1 [GW868318] | 3% | 16% | 16% | 3% | 15% | 33% | 6% | 12% | 11% | 24% | – | – |
| CN1c2ccc(NCc3ccc(F)cc3)cc2-c2c(cnn2C)S1(=O)=O | 0% | 0% | 26% | 0% | 0% | 27% | 0% | 25% | 0% | 21% | – | – |
| C[C@@H](Oc1cc(-n2cnc3ccc(NC(=O)NC(C)(C)C)cc32)sc1C(N)=O)c1ccccc1Cl [GSK346294] | 3% | 24% | 11% | 0% | 13% | 0% | 4% | 0% | 9% | 8% | – | – |
